Here are results for four molecules from PubChem BioAssay.

The structures appear in SMILES notation. Active and inactive are the calls of the source.

Assay [1] is described as follows: optical density shifts of acrAB sulA E. coli – strain DRC41, OD650, 48 h, E. coli filamentation inducer project, primary screen (AID 1152).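 Note: E. coli MC1000 strain DRC41 lacking acrAB efflux pump and sulA.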 The note with it: higher = more signal, called active from +8 up or from −8 down.
Assay [2] can be described thus: probe aLefty1 binding on compound microarray – biochemical, small-molecule microarray, 635/667 nm fluorescence, primary screen (AID 1153).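 Note: score merges spot fluorescence with signal-to-noise ratio from the scanned slide images.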 The note with it: higher = more signal.
Assay [3] is described as follows: plasmodial surface anion channel blockers, osmotic lysis – cell-based, P. falciparum Indochina, OD700, 1 h, primary screen (AID 1154). The note with it: P. falciparum Indochina infected RBC osmotic lysis, higher = more signal, called active from +8 up or from −8 down.
Assay [4] in a line: plasmodial surface anion channel blockers, osmotic lysis – cell-based, P. falciparum Indochina, OD700, 2 h, primary screen (AID 1155).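 Note: lysis reports solute entry through the parasite surface anion channel PSAC.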 The following applies: P. falciparum Indochina infected erythrocytes, higher = more signal, called active from +8 up or from −8 down.
Assay [5] in a line: changes in parasitized red cell lysis, either direction – P. falciparum Indochina, OD700, 3 h, PSAC antagonist project, primary screen (AID 1156). The note with it: P. falciparum-infected erythrocytes, osmotic lysis, higher = more signal, called active from +8 up or from −8 down.
Assay [6] can be described thus: plasmodial surface anion channel blockers, osmotic lysis – cell-based, P. falciparum Indochina, OD700, 18 h, primary screen (AID 1157). The note with it: P. falciparum Indochina infected erythrocytes, osmotic lysis OD700, 18 h; higher = more signal, called active from +8 up or from −8 down.
Assay [7] is described as follows: S6 kinase pathway phospho-S6 level changes – cell-based, A549, cytoblot, luminescence, serum-stimulated, primary screen (AID 1158).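 Note: serum-stimulated A549 lung adenocarcinoma cells; signal is phosphorylated S6 detected by cytoblot immunostaining with HRP secondary.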 The note with it: 5 h, higher = more signal.
Assay [8] concerns the target NADPH oxidase 2 (Homo sapiens) (UniProt P04839). The assay can be described thus: compounds shifting NOX2 Amplex Red fluorescence – cell-based, HEK293-NOX2, PMA-stimulated, NOX inhibitor project, primary screen (AID 1159). Note: test concentration not given here. The note with it: 45 min, higher = more signal, called active from +8 up or from −8 down.
For assay [9], the target named is NADPH oxidase 4 (Homo sapiens) (UniProt Q9NPH5). The assay can be described thus: compounds shifting NOX4 Amplex Red fluorescence – cell-based, HEK293-NOX4, tetracycline-induced, NOX inhibitor project, primary screen (AID 1160). The note with it: HEK293-NOX4, Amplex Red H2O2 fluorescence, 45 min; higher = more signal, called active from +8 up or from −8 down.
Assay [10] addresses NADPH oxidase 5 (Homo sapiens) (UniProt Q96PH1). Kind of assay: compounds shifting NOX5 Amplex Red fluorescence – cell-based, HEK293-NOX5, NOX inhibitor project, primary screen (AID 1161). The following applies: HEK293-NOX5, ionomycin, 45 min, higher = more signal.
Assay [11] in a line: compound effects on lung adenocarcinoma cell viability – A549, calcein-AM fluorescence, 48 h, basal, profiling panel (AID 1162). Note: test concentration not given here. The following applies: higher = more signal.
Assay [12] is described as follows: compound effects on differentiated 3T3-L1 adipocyte viability – cell-based, 3T3-L1 adipocytes, calcein-AM fluorescence, 48 h, basal, profiling panel (AID 1163). Note: test concentration not given here. The following applies: 3T3-L1 adipocytes viability, higher = more signal.
The nature of assay [13]: compound effects on hepatocellular carcinoma cell viability – HepG2, calcein-AM fluorescence, 48 h, basal, profiling panel (AID 1164). Note: test concentration not given here. The following applies: higher = more signal.
Assay [14] is described as follows: compound effects on multiple myeloma cell viability – MM1S, calcein-AM fluorescence, 48 h, basal, profiling panel (AID 1165).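 Note: viability of MM1S multiple myeloma cells under basal unstimulated conditions; test concentration not given here.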 The note with it: higher = more signal.
Assay [15] is described as follows: calcein-AM signal in unstimulated myeloma cells – cell-based, calcein-AM fluorescence, 48 h, PK04 Diversity Set, profiling panel (AID 1166).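 Note: cells grown under basal conditions without added stimulus; test concentration not given here.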 The following applies: RPMI8226 myeloma viability, higher = more signal.
Assay [16] can be described thus: JC-1 mitochondrial signal, unstimulated HepG2 cells – cell-based, JC-1 fluorescence, 24 h, 100 nL compound, profiling panel (AID 1167). Note: test concentration not given here. The following applies: HepG2 mitochondrial potential, higher = more signal.
The nature of assay [17]: JC-1 mitochondrial signal, unstimulated adipocytes – cell-based, JC-1 fluorescence, 3T3-L1 adipocytes, 24 h, 100 nL compound, profiling panel (AID 1168). Note: test concentration not given here. The note with it: JC-1 mitochondrial fluorescence, higher = more signal, called active from +8 up or from −8 down.
Assay [18] in a line: JC-1 mitochondrial signal, unstimulated myeloma cells – cell-based, JC-1 fluorescence, RPMI8226, 24 h, 100 nL compound, profiling panel (AID 1169). Note: test concentration not given here. The note with it: JC-1 mitochondrial potential fluorescence, higher = more signal.
Assay [19] in a line: JC-1 mitochondrial signal, unstimulated MM1S myeloma – cell-based, JC-1 fluorescence, 24 h, 100 nL compound, profiling panel (AID 1170). Note: test concentration not given here. The note with it: MM1S mitochondrial potential, higher = more signal.
The nature of assay [20]: resazurin metabolic signal in A549 cells – cell-based, resazurin fluorescence, 24 h, PK04 Diversity Set, profiling panel (AID 1171). Note: test concentration not given here. The note with it: A549 viability, higher = more signal, called active from +8 up or from −8 down.

NADPH oxidase 2 (Homo sapiens), sequence (P04839 whole entry, looked up): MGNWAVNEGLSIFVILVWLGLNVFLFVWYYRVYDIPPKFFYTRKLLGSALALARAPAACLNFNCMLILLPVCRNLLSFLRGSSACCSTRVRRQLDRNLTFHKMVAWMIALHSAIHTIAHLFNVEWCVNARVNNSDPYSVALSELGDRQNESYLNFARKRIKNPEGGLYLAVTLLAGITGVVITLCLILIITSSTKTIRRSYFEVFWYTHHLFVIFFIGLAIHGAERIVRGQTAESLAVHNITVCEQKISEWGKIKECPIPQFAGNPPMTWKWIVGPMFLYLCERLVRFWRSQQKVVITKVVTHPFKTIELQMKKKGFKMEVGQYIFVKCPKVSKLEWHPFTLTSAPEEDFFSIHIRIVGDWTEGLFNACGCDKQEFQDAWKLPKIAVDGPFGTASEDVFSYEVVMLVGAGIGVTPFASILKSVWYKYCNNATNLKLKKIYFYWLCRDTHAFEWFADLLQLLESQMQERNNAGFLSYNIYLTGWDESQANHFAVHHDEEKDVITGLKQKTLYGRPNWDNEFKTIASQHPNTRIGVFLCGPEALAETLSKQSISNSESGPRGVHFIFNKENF
NADPH oxidase 5 (Homo sapiens), sequence (Q96PH1 whole entry, looked up): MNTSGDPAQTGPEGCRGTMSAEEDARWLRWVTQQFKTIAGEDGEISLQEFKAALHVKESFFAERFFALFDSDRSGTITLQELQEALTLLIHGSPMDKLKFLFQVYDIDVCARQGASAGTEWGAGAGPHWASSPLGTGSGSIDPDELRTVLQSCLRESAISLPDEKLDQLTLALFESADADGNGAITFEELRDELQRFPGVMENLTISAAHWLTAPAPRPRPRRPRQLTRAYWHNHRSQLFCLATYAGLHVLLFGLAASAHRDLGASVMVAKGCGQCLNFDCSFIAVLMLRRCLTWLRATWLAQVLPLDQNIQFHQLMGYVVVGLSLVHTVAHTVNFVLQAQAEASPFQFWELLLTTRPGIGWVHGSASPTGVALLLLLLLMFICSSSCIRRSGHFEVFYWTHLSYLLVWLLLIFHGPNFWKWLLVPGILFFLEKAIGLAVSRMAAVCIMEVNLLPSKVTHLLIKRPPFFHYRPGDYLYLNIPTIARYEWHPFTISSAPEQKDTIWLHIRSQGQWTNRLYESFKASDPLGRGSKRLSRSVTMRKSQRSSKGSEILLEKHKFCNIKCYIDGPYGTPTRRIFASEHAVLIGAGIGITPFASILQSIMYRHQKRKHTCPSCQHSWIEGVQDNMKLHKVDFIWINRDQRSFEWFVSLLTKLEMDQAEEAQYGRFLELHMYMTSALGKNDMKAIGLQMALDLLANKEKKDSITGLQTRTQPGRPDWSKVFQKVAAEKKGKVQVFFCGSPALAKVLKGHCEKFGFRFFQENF
NADPH oxidase 4 (Homo sapiens), sequence (Q9NPH5 whole entry, looked up): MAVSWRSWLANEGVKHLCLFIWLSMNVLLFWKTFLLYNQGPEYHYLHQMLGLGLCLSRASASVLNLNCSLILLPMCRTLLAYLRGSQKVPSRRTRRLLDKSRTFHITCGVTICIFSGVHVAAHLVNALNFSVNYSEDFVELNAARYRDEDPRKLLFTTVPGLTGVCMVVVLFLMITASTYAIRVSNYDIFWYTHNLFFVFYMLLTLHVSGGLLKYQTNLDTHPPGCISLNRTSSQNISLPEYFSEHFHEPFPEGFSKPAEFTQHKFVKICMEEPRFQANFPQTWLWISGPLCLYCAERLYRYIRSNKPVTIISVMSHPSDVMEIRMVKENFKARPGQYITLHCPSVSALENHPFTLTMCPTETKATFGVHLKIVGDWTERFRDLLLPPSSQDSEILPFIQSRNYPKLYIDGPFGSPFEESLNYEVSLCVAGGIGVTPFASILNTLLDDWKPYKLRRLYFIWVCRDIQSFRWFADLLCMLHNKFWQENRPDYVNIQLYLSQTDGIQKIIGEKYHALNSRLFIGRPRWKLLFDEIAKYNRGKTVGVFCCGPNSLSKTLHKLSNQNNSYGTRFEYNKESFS

On to `C=CC1c2cc(O)c(OC)cc2CCN1Cc1sc2ccccc2c1Cl` (stereo not given), for which the z-score in assay [1] is -1.38 (inactive); in [3], 17.9 (active); in assay [4] it was 5.17 (inactive); in assay [5], -0.604 (inactive); in assay [6], 1.41 (inactive); in [7] it was -0.248. Besides, the z-score in assay [8] was -4.21 (inactive); in assay [9], -2.48 (inactive); in assay [10] it was -2.08; in assay [11], -4.28; in [12], 0.155; in [13] it was -4.42. For the same molecule, the z-score in [14] was -3.24; in assay [15], -4.45; in assay [16], -3.08; in [17], -0.224 (inactive); in [18] it was -0.811; in assay [19], -0.358. Moreover, the z-score in [20] is -0.784 (inactive). In addition, in assay [2], the composite z-score worked out at 0.268.
As to `CC(C)CNC(=O)[C@@H]1c2ccccc2C(=O)N(Cc2cc(F)cc(C(F)(F)F)c2)[C@H]1c1ccc(CO)cc1`, the z-score in assay [1] is 2.9 (inactive); in [3], 2.62 (inactive); in assay [4] it was 0.649 (inactive); in assay [5], 1.27 (inactive); in assay [6], -0.111 (inactive); in assay [7] it was 0.207. Further, the z-score in [8] was -0.453 (inactive); in assay [9] it was 0.967 (inactive); in [10] it was 0.52; in assay [11], 2.21; in assay [12], -0.979; in assay [13], 1.37. The z-score is -0.215 in [14]; 0.857 in assay [15]; 2.31 in assay [16]; 0.299 (inactive) in [17]; -0.137 in [18]; 0.205 in assay [19]. Besides, the z-score in [20] was 0.317 (inactive). This molecule also displayed a composite z-score in assay [2] of 0.0571.
As to `[N-]=[N+]=Nc1ccccc1[C@@H]1OC(c2ccc(OCCCO)cc2)=N[C@]1(CCS(=O)(=O)c1ccccc1)C(=O)NCCN1CCOCC1`, the z-score was 0.0992 (inactive) in assay [1]; 27.4 (active) in [3]; 20.8 (active) in [4]; 1.9 (inactive) in assay [5]; 0.667 (inactive) in assay [6]; 1.12 in assay [7]. Besides, the z-score in assay [8] was -3.49 (inactive); in [9], -0.729 (inactive); in [10], -1.84; in [11], 0.652; in assay [12], 1.37; in assay [13], -0.229. For the same molecule, the z-score in [14] is 0.351; in assay [15], -1.58; in [16] it was 0.0652; in assay [17], -0.783 (inactive); in [18] it was -0.465; in assay [19], -1.2. The z-score in [20] was 0.465 (inactive). This molecule also yielded a composite z-score in [2] of 0.417.
For the molecule `CC(C)(C)OC(=O)CC[C@]1(C(=O)NCCN2CCOCC2)N=C(c2ccc(OCCCO)cc2)O[C@H]1c1ccccc1`, the z-score in [1] was 0.167 (inactive); in assay [3], 12.5 (active); in assay [4] it was 1.5 (inactive); in [5], 0.531 (inactive); in [6], 0.47 (inactive); in assay [7], -0.501. Further, the z-score is 0.618 (inactive) in assay [8]; 1.54 (inactive) in assay [9]; 1.42 in [10]; 1.01 in assay [11]; -1.82 in [12]; 0.549 in [13]. The z-score in assay [14] is 0.251; in assay [15] it was -0.51; in [16], -0.342; in assay [17] it was 0.134 (inactive); in [18] it was -0.69; in assay [19], -0.158. Also, the z-score in assay [20] was 0.0762 (inactive). Further, the composite z-score in assay [2] came out at 0.119.
